The record followed here is PubChem BioAssay AID1026 (Columbia University Molecular Screening Center, 2008).

Values without a mark were called inactive. No rule for the calls is given here.

The target in this assay is Bifunctional epoxide hydrolase 2 (Homo sapiens) (UniProt P34913). As to the kind of experiment: sEH inhibitor concentration-response potency, dose response, biochemical, human sEH, fluorescence, Infinite200 (AID 1026). The following applies: recombinant human sEH, fluorogenic substrate, at 0.2 µM, hits give high values.
Chain of Bifunctional epoxide hydrolase 2 (Homo sapiens) (P34913 whole entry, looked up): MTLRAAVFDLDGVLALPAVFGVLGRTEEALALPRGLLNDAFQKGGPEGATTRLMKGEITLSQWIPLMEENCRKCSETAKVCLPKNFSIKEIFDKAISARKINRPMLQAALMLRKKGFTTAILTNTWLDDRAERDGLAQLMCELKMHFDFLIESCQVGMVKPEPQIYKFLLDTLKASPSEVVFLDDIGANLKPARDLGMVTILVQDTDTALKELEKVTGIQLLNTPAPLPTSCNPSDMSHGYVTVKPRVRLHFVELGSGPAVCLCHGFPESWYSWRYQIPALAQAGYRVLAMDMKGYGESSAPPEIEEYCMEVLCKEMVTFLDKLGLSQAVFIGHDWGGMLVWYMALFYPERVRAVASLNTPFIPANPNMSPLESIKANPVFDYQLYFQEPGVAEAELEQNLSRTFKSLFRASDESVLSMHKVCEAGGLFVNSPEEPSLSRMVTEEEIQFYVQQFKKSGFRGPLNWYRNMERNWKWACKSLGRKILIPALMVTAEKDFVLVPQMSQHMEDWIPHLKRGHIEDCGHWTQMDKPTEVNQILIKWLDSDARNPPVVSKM
Take `O=C(NCc1ccc2c(c1)OCO2)C1CCN(Cc2cnn(-c3ccccc3)c2-n2cccc2)CC1`: the inhibition is 57.2%.

Consider `CC(C)CN1C(=O)c2ccc(C(=O)NCc3ccc4c(c3)OCO4)cc2C1=O`, for which the inhibition was 56%. `O=C(NCCC1=CCCCC1)C1CCN(c2nc3ccccc3o2)CC1`: the inhibition is 45.6%. Then `O=C(N[C@@H](Cc1ccccc1)C(=O)NC1CCCCCC1)c1ccco1`, with 36.3%. Then `COc1ccc(N2CCC(CNC(=O)Nc3cccc(OC)c3)C2)cc1` (stereo not given), with 44.5%. The figure for `O=C(NCCC1=CCCCC1)c1ccc(F)c(S(=O)(=O)N2CCOCC2)c1` is 60.6%; for `CC1CCCCN1C(=O)NC12CC3CC(CC(C3)C1)C2` (stereo not given) it is 16.8%; for `CCc1c(C)nc2ncnn2c1N1CCC(C(=O)NCc2ccc3c(c2)OCO3)CC1` it is 41%.

Turning to `CC1CC(C)CN(C(=O)c2ccc3c(=O)n(Cc4ccc5c(c4)OCO5)c(=S)[nH]c3c2)C1` (stereo not given), the inhibition was 54.3%. The figure for `CCN(CCNC(=O)C1CCN(Cc2nc(-c3cccc(Cl)c3)oc2C)CC1)c1ccccc1` is 45.4%; for `Cc1ccc(-n2nnnc2SCC(=O)NCCC2=CCCCC2)c(C)c1` it is 41.9%; for `CC(Cc1cccs1)NC(=O)NC1CCCCC1` (stereo not given) it is 57.2%. Then `O=C(NCc1ccc(N2CCCC2=O)cc1)NC1CCCCC1`, with 47.5%; and `CC(=O)NC1CC2CCCC(C1)N2C(=O)Nc1ccc(Cl)c(C(F)(F)F)c1` (stereo not given), with 41.4%.

In the case of `Cn1c(C(=O)N2CCCC(C(=O)NCCCSC3CCCCC3)C2)cc2sccc21` (stereo not given), the inhibition is 49.4%. Then `Cc1ccc(Cn2ccc(=O)c(Cc3c(Cl)cccc3Cl)c2C)cc1`, with 63.6%. The figure for `O=C(NCc1cccs1)C1CCC(CNS(=O)(=O)c2ccc(Br)s2)CC1` (stereo not given) is 62.3%; for `Cc1ccc(S(=O)(=O)N2CCCC(C(=O)NCCC3=CCCCC3)C2)cc1` (stereo not given) it is 35.1%. `O=C(Nc1ccccc1)Nc1ccc(S(=O)(=O)N2CCCCC2)cc1`: the inhibition is 72.3%. On to `CCC(C)[C@H](NC(=O)NCc1ccccc1Cl)C(=O)OC` (stereo not given in full), for which the inhibition was 48.1%. The figure for `CCN(CCNC(=O)C1CCN(Cc2nc(-c3ccc(Cl)cc3)oc2C)CC1)c1ccccc1` is 36.3%. Consider `CC(NC(=O)CSc1nnc(-c2cccc(S(=O)(=O)N3CCCCC3)c2)o1)C12CC3CC(CC(C3)C1)C2` (stereo not given), for which the inhibition is 66%. Then `CC(C)c1ccc(NC(=O)NC2CCN(CC(=O)Nc3cccc4ccccc34)CC2)cc1`, with 62.2%. The figure for `COc1ccccc1NS(=O)(=O)c1cccc(C(=O)N/N=C(\C)c2ccc(-n3ccnc3)cc2)c1` is 46.4%; for `CCCC(=O)Nn1cnc2c(c1=O)C1(CCCCC1)Cc1ccccc1-2` it is 71.2%.

The term inhibition denotes the change of the read-out against control, counted positive when it falls.
